Measurements: PubChem BioAssay AID588819 (The Scripps Research Institute Molecular Screening Center, 2011)
Hit rate of the full screen: of about 360,000 compounds, about 320 (0.089%) were called active. Rule as the data show it: active = activation above about 19% (passing the limit was not always enough); inactive = the rest. Only a selection was taken, and actives are over-represented in it overall.

biological target: Muscarinic acetylcholine receptor M1 (Homo sapiens) (UniProt P11229); assay: CHRM1 PAMs potentiating acetylcholine calcium signal – CHO-K1 cells, Fluo-8 calcium fluorescence, 1536-well, primary screen (AID 588819); settings: CHO-K1 hM1, Fluo-8 calcium fluorescence, ACh EC20; at 3 µM; active compounds read high; 0% = ACh EC20, 100% = maximal ACh
Sequence (P11229 whole entry, looked up): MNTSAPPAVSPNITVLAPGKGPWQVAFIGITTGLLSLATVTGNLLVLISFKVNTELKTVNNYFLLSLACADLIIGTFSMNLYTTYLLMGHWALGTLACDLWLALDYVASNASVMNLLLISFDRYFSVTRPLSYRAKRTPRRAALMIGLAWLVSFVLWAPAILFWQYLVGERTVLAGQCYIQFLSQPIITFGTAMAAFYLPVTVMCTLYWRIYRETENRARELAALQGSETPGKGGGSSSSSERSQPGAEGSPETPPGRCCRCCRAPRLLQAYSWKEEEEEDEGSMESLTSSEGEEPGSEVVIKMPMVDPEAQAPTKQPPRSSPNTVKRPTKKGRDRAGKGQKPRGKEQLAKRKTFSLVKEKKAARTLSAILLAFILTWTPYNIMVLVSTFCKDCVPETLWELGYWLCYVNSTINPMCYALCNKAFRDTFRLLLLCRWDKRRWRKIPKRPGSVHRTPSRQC

Compound | activation
CC1(c2nnc(-c3ccncc3)o2)CC(c2cccnc2)=NO1 (stereo unspecified) | -4.79% (inactive)
CCCCN(C)c1ccc([N+](=O)[O-])cc1 | -3.31% (inactive)
C=Cn1c(C(=O)O)ccc1-c1ccc(OC)cc1 | -16.6% (inactive)
CCOP(=O)(OCC)C(Nc1ccc([N+](=O)[O-])cc1)c1ccc(Cl)cc1 (stereo unspecified) | -2.85% (inactive)
CC(C)(C)NC(=O)Cn1c(SCC(=O)Nc2nccs2)nc2ccccc21 | 2.24% (inactive)
CC(C)CCn1cnc2c1c(=O)n(CC(=O)NC(N)=O)c(=O)n2Cc1ccccc1 | 30.3% (active)
Cc1cc(C)cc(N(CC(=O)NC2CCCC2)C(=O)CCC(=O)Nc2nccs2)c1 | 1.06% (inactive)
Cc1ccnc2nc(C(=O)Nc3nnc(-c4ccccc4)o3)nn12 | 3.22% (inactive)
O=C(NCc1ccccc1Cl)C1CCN(S(=O)(=O)N2CCOCC2)CC1 | -0.4% (inactive)
OC(c1nc2ccc(F)cc2[nH]1)C(O)c1nc2ccc(F)cc2[nH]1 (stereo unspecified) | 3.09% (inactive)
COc1ccccc1N(CCOc1ccccc1)S(=O)(=O)c1ccccc1 | 0.89% (inactive)
COC(=O)C1=C(C)N(C(C)c2ccccc2)C(=O)/C1=C\c1ccco1 (stereo unspecified) | 3.44% (inactive)
COc1ccc(C(=O)Nc2ccccc2C(=O)NCc2ccco2)cc1 | 30.1% (active)
COc1cccc(-c2noc(C3CCCN(C(=O)c4ccc(F)cc4)C3)n2)c1 (stereo unspecified) | 22.6% (inactive)
CCCC(=O)N1CCN(c2nnc(-c3ccc(C)cc3)c3ccccc23)CC1 | -14.5% (inactive)
Cc1ccc(S(=O)(=O)NC(=O)N2CCCN(Cc3ccc(F)cc3)CC2)cc1 | 5.25% (inactive)
COc1ccc(NC(=O)CN(C)C(=O)CC2CCCCC2)cc1 | 15.3% (inactive)
CN(C)/C=C/c1c(C#N)c(=O)ncn1Cc1ccccc1 | -0.11% (inactive)
COc1cc(NC(=S)N2CCCC(C)C2)c(OC)cc1Cl (stereo unspecified) | 4.79% (inactive)
COc1ccc(CCNC(=O)C2CCCN(Cc3nc(-c4cccc(Cl)c4)oc3C)C2)cc1OC (stereo unspecified) | 4.43% (inactive)
CCOc1ccc(N2CC(C(=O)N/N=C/c3sccc3C)CC2=O)cc1 (stereo unspecified) | 1.58% (inactive)
COC(=O)c1ccc(C(=O)Nc2cc(Cl)ccc2Cl)cc1NC(=O)c1ccccc1C | 7.99% (inactive)
COc1cccc(Cn2cnc3c([N+](=O)[O-])c(C)c(C)cc32)c1 | -0.11% (inactive)

Compound | activation
CCC(=O)N1CCCC1(C)C(=O)Nc1ccc2c(c1)CCN2C(C)=O (stereo unspecified) | 8.84% (inactive)
CN(CC(=O)Nc1cccc(F)c1)C(=O)CC1CCCC1 | 29.7% (active)
Cc1ccc2oc(=O)c3cnn(CC(=O)N4CCN(c5ccccn5)CC4)c3c2c1 | -8.22% (inactive)
O=C(O)C1CCN1C1CCCCC1 (stereo unspecified) | 3.48% (inactive)
CC(=O)C1=C(C)NC(=O)NC1c1cc(Br)ccc1OCC#N (stereo unspecified) | 13.1% (inactive)
Cc1cccc(Nc2ccccc2C(=O)NCc2ccco2)c1C | -3.33% (inactive)
O=C(O)CN1C(=O)CC(Cc2ccccc2)C1=O (stereo unspecified) | 11.7% (inactive)
Cc1ccccc1S(=O)(=O)NC(=O)C1(C)CCN1C(=O)Cc1ccc(Cl)cc1Cl (stereo unspecified) | 4.98% (inactive)
COC(=O)CC(=O)N1CCN(c2ccc(Cl)c(Cl)c2)CC1 | -9.1% (inactive)
COCCn1cnc2c1c(=O)n(CC(=O)NN)c(=O)n2Cc1ccccc1 | 13.3% (inactive)
CCc1cccc(C)c1NS(=O)(=O)c1c(C)nc2sccn2c1=O | 4.98% (inactive)
CCOc1ccc2ccccc2c1/C=N/NC(=O)c1c(C)cc(C)[nH]c1=O | 7.97% (inactive)
CCCCNC(=O)OC(C)CNC(=O)OC (stereo unspecified) | 4.6% (inactive)
CC(C)c1ccc2c(c1)c(SC(C)(C)C)c(CC(C)(C)C(=O)O)n2Cc1ccc(Cl)cc1 | -0.45% (inactive)
CCOC(=O)C1(Cc2cccc(OC)c2)CCCN(S(=O)(=O)c2cccnc2)C1 (stereo unspecified) | 6.27% (inactive)
CCN(CC)C(=O)CSc1ncnc2c1cnn2-c1ccccc1 | 1.79% (inactive)
O=C(CCc1ccccc1)Nc1ccnn1C1CCN(Cc2ccc(OCCO)cc2)CC1 | -2.48% (inactive)
O=c1c2c(ncn1Cc1ccccc1)nc1n2CCC1 | 7.79% (inactive)
CN(C)CCN(Cc1ccccc1)S(=O)(=O)c1csc(C(N)=O)c1 | 10.5% (inactive)
CCCn1nc(C(=O)OCc2nc(N)nc(Nc3ccccc3C)n2)c2ccccc2c1=O | 11.4% (inactive)
CC(C)(C)NC(=O)CN(C(=O)c1ccc(Cl)nc1)c1cccc2ccccc12 | 2.85% (inactive)
COc1ccc(-n2nc3c(c2NC(=O)c2ccc(N4C(=O)CCC4=O)cc2)CSC3)cc1 | 1.99% (inactive)
O=C(NCc1ccccc1)C1=C[C@@H](c2ccccc2)C[C@@H](OCCCCO)O1 | 19.5% (inactive)

Compound | activation
COCCNC(=O)NC(=O)COC(=O)C1(c2ccc(Cl)cc2)CC1 | -0.78% (inactive)
COc1ccc(CN2CC[C@H]3C=CC[C@@H](C(=O)N4CCOCC4)[C@H]3C2=O)cc1OC | 1.94% (inactive)
C/C(=N/NC(=O)c1ccncc1)c1ccc2c(c1)OCO2 | 6.79% (inactive)
COCCNC(=O)C1CCN(C(=O)C2CC(=O)N(c3ccc(C)cc3)C2)CC1 (stereo unspecified) | 29.5% (active)
O=C(NCC(O)c1nc2ccccc2[nH]1)c1ccc(Br)cc1 (stereo unspecified) | -1% (inactive)
Cc1n[nH]c(C)c1S(=O)(=O)N1CCCC(C(=O)Nc2ccc(Br)cc2)C1 (stereo unspecified) | 3.06% (inactive)
C=CCn1c2ccccc2c2nnc(SCc3[nH]c(=O)[nH]c3C(=O)CCCCC(=O)OCC)nc21 | -3.32% (inactive)
CC(C)N1CCC(N2CCN(Cc3cccnc3)CC2CCO)CC1 (stereo unspecified) | 7.42% (inactive)
Nc1nnnn1/N=C/c1cccs1 | 1.93% (inactive)
COCC(=O)Nc1cc(C(=O)OC)cc(C(=O)OC)c1 | 7.56% (inactive)
O=C(NCc1csc(-c2cccs2)n1)C1CC1 | 9.22% (inactive)
CSCCC(NC(=O)c1ccco1)C(=O)Nc1cc(C)ccn1 (stereo unspecified) | 3.47% (inactive)
Cc1ccc(NS(=O)(=O)c2c(C)[nH]c(=O)[nH]c2=O)cc1C | 6.73% (inactive)
CCn1c(SC(C)C(=O)Nc2ccc(N3CCOCC3)cc2)nnc1-c1ccco1 (stereo unspecified) | 5.42% (inactive)
O=C(Nc1ccc(S(=O)(=O)Nc2ncccn2)cc1)c1cncc(Br)c1 | 0.19% (inactive)
CCOC(=O)N1CCN(c2c(NCCCN3CCCC(C)C3)c(=O)c2=O)CC1 (stereo unspecified) | 5.95% (inactive)
CCOCc1nnc(NC(=O)CSc2ccc(C)cc2)s1 | 3.8% (inactive)
CCOC(=O)N1CCN(C(=O)C2CC(c3ccc(F)cc3)=NO2)CC1 (stereo unspecified) | -1.27% (inactive)
COCCn1c(SCC(=O)Nc2ccccc2F)nc2c(c1=O)SCC2 | 7.02% (inactive)
CCCCNCc1ccc(SC)cc1 | 25.2% (active)
O=C(NCc1ccc(Cl)cc1)c1cc(=O)nc2sc(-c3ccccc3)nn12 | -4.02% (inactive)
Cc1ccc(N2C(=O)c3ccccc3C2(O)c2ncc[nH]2)cc1 (stereo unspecified) | 8.87% (inactive)
CC(C)c1nc2ccc(C(=O)O)cc2[nH]1 | 31.2% (active)

Compound | activation
O=C(Cc1ccccc1)NCC1OCCc2ccccc21 (stereo unspecified) | -5.39% (inactive)
Oc1cccc(CCc2ccccn2)c1 | 4.71% (inactive)
Cc1ccc(-c2csc(N3CCN(c4cc5c(cc4Cl)nc(-c4ccncc4)n5CCOCCO)CC3)n2)cc1 | 21.4% (inactive)
O=C(O)c1cccc(S(=O)(=O)Nc2ccc(O)cc2Sc2nc3ccccc3s2)c1 | 31.9% (active)
COc1ccc(S(=O)(=O)N2CCN(C(=O)c3cc(C)oc3C)CC2)cc1 | 10.8% (inactive)
CC(C)CCNC(=O)C1CCCN(S(=O)(=O)c2ccc(F)cc2)C1 (stereo unspecified) | 3.91% (inactive)
CC1CC(=O)Nc2ccccc2N1C(=O)COc1ccc2cc(Br)ccc2c1 (stereo unspecified) | 12.5% (inactive)
CC(C)Cn1cnc2c1c(=O)n(CC(=O)NN)c(=O)n2Cc1ccccc1 | 4.53% (inactive)
CSc1ccccc1C(=O)Nc1cccc(C(C)=O)c1 | -2.71% (inactive)
CC(C)(C)NC(=O)COC(=O)c1cc(Cl)ccc1[N+](=O)[O-] | 4.45% (inactive)
COc1ccc(N2CCC(CNC(=S)Nc3c(C)cccc3C)C2)cc1 (stereo unspecified) | -4.84% (inactive)
O=C(CN1C(=O)C2C3C=CC(C3)C2C1=O)NCC1COc2ccccc2O1 (stereo unspecified) | 19.5% (active)
CC(=O)c1cccc(NC(=O)C2CCCN2S(=O)(=O)c2cccc3nsnc23)c1 (stereo unspecified) | -0.71% (inactive)
Cc1ccc(S(=O)(=O)N2CCOCC2)cc1NC(=O)CSc1nnc(N)s1 | 3.59% (inactive)
CCCC(C)NC(=O)C1CCN(C(=O)C2CC(=O)N(c3ccc(C)cc3)C2)CC1 (stereo unspecified) | 14.6% (inactive)
COc1cc(C(=O)N(C)Cc2cccc(OC)c2OC)ccc1OCC(=O)Nc1cccc(C(F)(F)F)c1 | -5.88% (inactive)
COCCn1c(SCC(=O)N2CCCCCC2)nc2c(c1=O)SCC2 | 26.5% (active)
O=C(C(NS(=O)(=O)c1cccc2nsnc12)c1ccccc1)N1CCN(c2ccccn2)CC1 (stereo unspecified) | -10.2% (inactive)
COc1ccc(CNC(=O)COC(=O)CCS(=O)(=O)c2ccc(C)cc2)cc1OC | 4.46% (inactive)
O=C(C1CCN(C2CCN(Cc3ccc4cc(F)ccc4n3)CC2)CC1)N1CCCC1 | 8.71% (inactive)
CCOc1ccc(-n2c(N)c(C(=O)NCC3CCCO3)sc2=S)cc1 (stereo unspecified) | 1.21% (inactive)
O=C(c1ccco1)N1CCN(C(=O)C2CC(c3ccc(F)cc3)=NO2)CC1 (stereo unspecified) | 25.8% (active)
